Experiments:
Type in all cases: functional
Plasmodium falciparum [1] = test: GSK_TCMDC: Inhibition of Plasmodium falciparum 3D7 in whole red blood cells, using parasite LDH activity as an index of growth. Test compounds present at 2uM
Plasmodium falciparum [2] = test: GSK_TCMDC: Inhibition of Plasmodium falciparum Dd2 in whole red blood cells, using parasite LDH activity as an index of growth. Test compounds present at 2uM
HepG2 = test: GSK_TCMDC: Percent inhibition of human HepG2 cell line. Test compounds present at 10uM.

SMILES: Cc1nnsc1C(=O)Nc1cccc(-c2ccc(-c3nc4cc(F)ccc4[nH]3)s2)c1
- Inhibition (Plasmodium falciparum [1]): 89%
- Inhibition (Plasmodium falciparum [2]): 22%
- Inhibition (HepG2): 62%

SMILES: OCc1ccc(-c2cncc(Nc3cccc(Cl)c3)c2)cc1
- Inhibition (Plasmodium falciparum [1]): 95%
- Inhibition (Plasmodium falciparum [2]): 100%
- Inhibition (HepG2): 4%

SMILES: O=C(Nc1ccccc1)Nc1cccc(-c2ccc(-c3nc4cc(C(F)(F)F)ccc4[nH]3)cc2)c1
- Inhibition (Plasmodium falciparum [1]): 100%
- Inhibition (Plasmodium falciparum [2]): 37%
- Inhibition (HepG2): 48%

SMILES: COc1ccc2nccc([C@@H](O)CN3CCC(NC(=O)/C=C/c4ccc(F)c5ccccc45)CC3)c2c1
- Inhibition (Plasmodium falciparum [1]): 100%
- Inhibition (Plasmodium falciparum [2]): 75%
- Inhibition (HepG2): 37%

SMILES: COc1cc2cc(Cc3cnc(N)nc3N)ccc2c(OC)c1OC.Cl
- Inhibition (Plasmodium falciparum [1]): 97%
- Inhibition (Plasmodium falciparum [2]): 2%
- Inhibition (HepG2): 1%

SMILES: COc1cc(OC)nc(C(Sc2ccc(NC(=O)c3cccs3)cc2)c2ccccc2)n1 (centres undefined)
- Inhibition (Plasmodium falciparum [1]): 97%
- Inhibition (Plasmodium falciparum [2]): 96%
- Inhibition (HepG2): 7%

SMILES: CNCCNCc1cccc(-c2cccc(-c3nc4cccc(C)c4[nH]3)c2)c1.O=C(O)C(F)(F)F
- Inhibition (Plasmodium falciparum [1]): 98%
- Inhibition (Plasmodium falciparum [2]): 9%
- Inhibition (HepG2): 6%

SMILES: NC1CCCN(Cc2cccc(-c3ccc(-c4nc5ccccc5[nH]4)cc3)c2)C1.O=C(O)C(F)(F)F (centres undefined)
- Inhibition (Plasmodium falciparum [1]): 100%
- Inhibition (Plasmodium falciparum [2]): 73%
- Inhibition (HepG2): 25%

SMILES: Cc1ccc(CN(Cc2ccc(C(=O)N(C)C)cc2)Cc2ccc3c(c2)OCCO3)cc1C
- Inhibition (Plasmodium falciparum [1]): 91%
- Inhibition (Plasmodium falciparum [2]): 87%
- Inhibition (HepG2): 10%

SMILES: CN(C)c1ccc(-c2csc(C(=O)NCC3CCN(Cc4cccc(C(F)(F)F)c4)C3)c2)cc1.O=C(O)C(F)(F)F (centres undefined)
- Inhibition (Plasmodium falciparum [1]): 97%
- Inhibition (Plasmodium falciparum [2]): 58%
- Inhibition (HepG2): 15%

SMILES: O=C(Nc1ccc(Cl)cc1)Nc1ccc(-c2ccc(-c3nc4ccccc4[nH]3)cc2)cc1
- Inhibition (Plasmodium falciparum [1]): 100%
- Inhibition (Plasmodium falciparum [2]): 99%
- Inhibition (HepG2): 47%

SMILES: CC(C)c1ccc2oc(-c3ccc(NC(=O)c4ccc([N+](=O)[O-])o4)cc3)nc2c1
- Inhibition (Plasmodium falciparum [1]): 100%
- Inhibition (Plasmodium falciparum [2]): 95%
- Inhibition (HepG2): 99%

SMILES: CCOc1ccc(NC(=O)c2ccc(CN3CCCN(Cc4cccc(O)c4)CC3)cc2)cc1.O=C(O)C(F)(F)F
- Inhibition (Plasmodium falciparum [1]): 85%
- Inhibition (Plasmodium falciparum [2]): 9%
- Inhibition (HepG2): 44%

SMILES: COc1cccc(C(=O)NCc2cccs2)c1Oc1ccccc1
- Inhibition (Plasmodium falciparum [1]): 98%
- Inhibition (Plasmodium falciparum [2]): 4%
- Inhibition (HepG2): 0%

SMILES: CN1CCC[C@@H](Oc2cc3c(cc2Br)CCN3C(=O)Nc2ccc(-c3ccncc3)c(Cl)c2)C1
- Inhibition (Plasmodium falciparum [1]): 99%
- Inhibition (Plasmodium falciparum [2]): 64%
- Inhibition (HepG2): 26%

SMILES: CCCCCCN1CCCN(Cc2ccc(C(=O)Nc3ccc(Cl)cc3)cc2)CC1.O=C(O)C(F)(F)F
- Inhibition (Plasmodium falciparum [1]): 89%
- Inhibition (Plasmodium falciparum [2]): 54%
- Inhibition (HepG2): 50%

SMILES: Cc1cc(Nc2ccc(C)c(C)c2)n2nc(C)nc2n1
- Inhibition (Plasmodium falciparum [1]): 95%
- Inhibition (Plasmodium falciparum [2]): 45%
- Inhibition (HepG2): 10%

SMILES: CC(O)C1CCCCN1C(=O)c1cccc(-c2ccc(-c3nc4cc(C(F)(F)F)ccc4[nH]3)cc2)c1 (centres undefined)
- Inhibition (Plasmodium falciparum [1]): 100%
- Inhibition (Plasmodium falciparum [2]): 100%
- Inhibition (HepG2): 33%

SMILES: Cc1ccc(-n2cc(CNCC3CCN(CCO)CC3)c(-c3ccc(F)cc3)n2)cc1
- Inhibition (Plasmodium falciparum [1]): 91%
- Inhibition (Plasmodium falciparum [2]): 18%
- Inhibition (HepG2): 29%

SMILES: COc1ccc2nc3cc(Cl)ccc3c(NCCCCN3CCNCC3)c2c1.Cl
- Inhibition (Plasmodium falciparum [1]): 100%
- Inhibition (Plasmodium falciparum [2]): 75%
- Inhibition (HepG2): 29%

SMILES: CCCc1cc(Cc2cnc(N)nc2N)cc(CCC)c1OCCCCC(=O)O
- Inhibition (Plasmodium falciparum [1]): 95%
- Inhibition (Plasmodium falciparum [2]): 23%
- Inhibition (HepG2): 18%

SMILES: CCn1c(C2CCN(CCC3CCN(C(=O)/C=C/c4ccc(Cl)c(Cl)c4)CC3)CC2)nc2ccccc21
- Inhibition (Plasmodium falciparum [1]): 86%
- Inhibition (Plasmodium falciparum [2]): 0%
- Inhibition (HepG2): 17%

SMILES: O=C(O)c1cc(OCC(O)COc2ccc(O)c(C(=O)O)c2)ccc1O
- Inhibition (Plasmodium falciparum [1]): 99%
- Inhibition (Plasmodium falciparum [2]): 6%
- Inhibition (HepG2): 9%

SMILES: CS(=O)(=O)c1ccc(CNCc2cccc(-c3cccc(-c4nc5ccccc5[nH]4)c3)c2)cc1.O=C(O)C(F)(F)F
- Inhibition (Plasmodium falciparum [1]): 100%
- Inhibition (Plasmodium falciparum [2]): 47%
- Inhibition (HepG2): 3%

SMILES: COc1ccc(CCN(C)CCCOc2ccc(NC(=O)COc3cccc4sc5ccccc5c(=O)c34)cc2)cc1OC
- Inhibition (Plasmodium falciparum [1]): 94%
- Inhibition (Plasmodium falciparum [2]): 90%
- Inhibition (HepG2): 99%

SMILES: COc1cccc2cc(C(=O)N[C@@H](CC(C)C)C(=O)N[C@H](C=NN(C)C(=O)OC(C)(C)C)Cc3ccccc3)oc12
- Inhibition (Plasmodium falciparum [1]): 99%
- Inhibition (Plasmodium falciparum [2]): 89%
- Inhibition (HepG2): 5%

SMILES: Cc1cnc(-c2ccc(NC(=O)c3coc4ccc(N5CC(C)N(C)C(C)C5)cc34)cc2)o1.Cl (centres undefined)
- Inhibition (Plasmodium falciparum [1]): 96%
- Inhibition (Plasmodium falciparum [2]): 39%
- Inhibition (HepG2): 18%

SMILES: CCOC(=O)c1cc(C(=O)NCCCCN2CCC(c3ccc(CC)cc3OCC)CC2)ccc1-c1ccc(C(F)(F)F)cc1
- Inhibition (Plasmodium falciparum [1]): 99%
- Inhibition (Plasmodium falciparum [2]): 71%
- Inhibition (HepG2): 74%

Reference: ChEMBL document CHEMBL1157539, “Thousands of chemical starting points for antimalarial lead identification” (Nature, 2010)
